Among the data in ChEMBL document CHEMBL1157539, “Thousands of chemical starting points for antimalarial lead identification” (Nature, 2010) are Inhibition values, retold here.

Assay type in all cases: functional
In assay [1] the test system is Plasmodium falciparum. The assay is described as follows: GSK_TCMDC: Inhibition of Plasmodium falciparum 3D7 in whole red blood cells, using parasite LDH activity as an index of growth. Test compounds present at 2uM.
In assay [2] the test system is Plasmodium falciparum. Kind of assay: GSK_TCMDC: Inhibition of Plasmodium falciparum Dd2 in whole red blood cells, using parasite LDH activity as an index of growth. Test compounds present at 2uM.
Another assay concerns HepG2. The assay is described as follows: GSK_TCMDC: Percent inhibition of human HepG2 cell line. Test compounds present at 10uM.

On to `CC(C)c1ccc(Nc2nc(NCCc3c[nH]cn3)nc(NCc3ccccc3)n2)cc1`, for which the Inhibition (commonly the share of the control response that was lost under treatment) was determined as 98% in the assay with Plasmodium falciparum [1], 2% in the assay on Plasmodium falciparum [2] and 1% with HepG2.
With `O=C(/C=C/c1ccc(Cl)c(Cl)c1)NCCCCCN1CCC(NC(=O)Nc2ccc(Br)cc2)CC1`, the Inhibition amounted to 100% with Plasmodium falciparum [1], 7% in the assay on Plasmodium falciparum [2] and 36% with HepG2.
With `CC1CCC(C[C@@H](C(=O)N[C@@H](CCC(=O)N2CCCCC2)C(=O)Nc2nccs2)[C@H](C(C)C)N(O)C=O)CC1` (some centres not stated), the figures for the Inhibition in the assay with Plasmodium falciparum [1], with Plasmodium falciparum [2] and in the assay on HepG2 were 87%, 70% and 38%, respectively.
Turning to `COc1ccc(Nc2nccc(N3CCC(NC(=O)C(C)c4ccc(Cl)cc4)C3)n2)cc1` (configuration not stated), the values for the Inhibition in the assay on Plasmodium falciparum [1], with Plasmodium falciparum [2] and with HepG2 were 85%, 97% and 35%, respectively.
Turning to `O=C(C=Cc1ccc(-c2nc3ccccc3[nH]2)cc1)NC1CCN(Cc2ccccc2)CC1`, the Inhibition with Plasmodium falciparum [1] is listed as 99%; in the assay on Plasmodium falciparum [2] it was 88%; in the assay with HepG2, 15%.
The like results for `COc1c(CCNCCCCNCCc2cc(Cl)c3ccccc3c2OC)cc(Cl)c2ccccc12.CS(=O)(=O)O` were, in that order, 99%, 100% and 99%.
Turning to `CN1CCN(CCCNc2ncc3c(-c4ccc(NC(=O)Nc5cc(C(F)(F)F)ccc5F)c(F)c4)nn(C)c3n2)CC1.O=C(O)C(F)(F)F`, the Inhibition was 98% with Plasmodium falciparum [1], 94% in the assay with Plasmodium falciparum [2] and 100% in the assay on HepG2.
For the compound `CC(C)Oc1ccc(N2CCN(CCCCNC(=O)c3ccc(NC(=O)c4ccc(Cl)cc4)cc3)CC2)c(OC(C)C)c1`, the Inhibition in the assay with Plasmodium falciparum [1] was 100%; in the assay on Plasmodium falciparum [2] it was 85%; in the assay on HepG2, 31%.
The like results for `COc1cc(Cc2cnc(N)nc2N)cc(OC)c1OCCCCCN1C(=O)c2ccccc2C1=O` were, in that order, 97%, 4% and 5%.
Turning to `C=C[C@]1(C)C[C@@H](OC(=O)c2cncn(COC)c2=O)[C@]2(C)[C@H](C)CC[C@]3(CCC(=O)[C@H]32)[C@@H](C)[C@@H]1O`, the results for the Inhibition in the assay on Plasmodium falciparum [1], in the assay on Plasmodium falciparum [2] and with HepG2 were 96%, 7% and 0%, respectively.
The like results for `O=C(Nc1cccc(-c2nn3ccccc3c2-c2ccnc(Nc3cccc(C(F)(F)F)c3)n2)c1)c1c(F)cccc1F` were, in that order, 97%, 91% and 43%.
On to `COc1cccc(-c2c(C#N)c(N)nc3c2c(C)nn3-c2ccccc2)c1O`, for which the figures for the Inhibition in the assay on Plasmodium falciparum [1], in the assay on Plasmodium falciparum [2] and in the assay with HepG2 were 100%, 100% and 4%, respectively.
For `Cc1cnc(N2CCN(CC3CCN(C)CC3)CC2)nc1Oc1ccc(-n2ccnc2)cc1.O=C(O)C(F)(F)F`, the Inhibition is 99% with Plasmodium falciparum [1], 66% in the assay on Plasmodium falciparum [2] and 9% in the assay with HepG2.
Turning to `O=C(O)/C=C\C(=O)O.O=c1c2sc(-c3ccc(Cl)cc3)cc2ncn1Cc1ccc(OCCN2CCCC2)c2ccccc12`, the Inhibition came to 100% in the assay with Plasmodium falciparum [1], 81% in the assay with Plasmodium falciparum [2] and 38% with HepG2.
`O=c1c(NCCCN(Cc2ccc(F)cc2)c2ccccn2)c(NCc2ccncc2)c1=O`: the values for the Inhibition in the assay with Plasmodium falciparum [1], in the assay with Plasmodium falciparum [2] and in the assay on HepG2 were 100%, 95% and 30%, respectively.
The like results for `COc1ccc(NC(=O)C2c3ccccc3C(=O)N(C3CCCC3)C2c2cccs2)cc1` (configuration not stated) were, in that order, 93%, 75% and 0%.
The like results for `CN(C)c1ccc(-c2csc(C(=O)NCC3CCN(CC4CCCCC4)C3)c2)cc1.O=C(O)C(F)(F)F` (configuration not stated) were, in that order, 86%, 28% and 35%.
The like results for `CN/C(=C\[N+](=O)[O-])NCCSCc1cc(C)c(CN(C)C)s1` were, in that order, 98%, 96% and 48%.
For the compound `CN1CCN(CCCN(Cc2cccc(-c3ccc(CNCCc4ccccc4)cc3)c2)C(=O)Nc2ccccc2)CC1.O=C(O)C(F)(F)F`, the Inhibition is 100% in the assay on Plasmodium falciparum [1], 91% with Plasmodium falciparum [2] and 61% in the assay on HepG2.
Consider `CN(/N=C/c1ccc(Cl)cc1)c1nc(NCCc2ccc(O)cc2)nc(N2CCNCC2)n1`, for which the Inhibition in the assay on Plasmodium falciparum [1] is given as 100%; in the assay on Plasmodium falciparum [2], 97%; in the assay on HepG2, 10%.
Turning to `FC(F)(F)c1ccc2nccc(NCc3ccccc3)c2c1`, the figures for the Inhibition in the assay with Plasmodium falciparum [1], in the assay on Plasmodium falciparum [2] and in the assay with HepG2 were 93%, 56% and 18%, respectively.
Regarding `Nc1ncnc2cc(-c3cccc(NC(=O)Nc4ccccc4)c3)sc12`, the Inhibition in the assay with Plasmodium falciparum [1] is 94%; in the assay on Plasmodium falciparum [2], 33%; in the assay with HepG2, 4%.
Turning to `O=C(NCCN1CCCCC1)c1cc2cc(-c3ccccc3)ccc2n1S(=O)(=O)c1ccccc1`, the Inhibition came to 90% with Plasmodium falciparum [1], 0% in the assay on Plasmodium falciparum [2] and 15% in the assay with HepG2.
The like results for `O=C(Nc1ccc(Cn2ncc(N3CCCNCC3)c(Cl)c2=O)cc1)Nc1ccc(-c2ccccc2)cc1.O=C(O)C(F)(F)F` were, in that order, 93%, 51% and 10%.
For the compound `CN(C)CC(=O)N(Cc1ccc(Cl)c(Cl)c1)Cc1csc(-c2ccc(CNCc3ccccc3)cc2)n1.O=C(O)C(F)(F)F`, the Inhibition with Plasmodium falciparum [1] was determined as 96%; with Plasmodium falciparum [2], 32%; in the assay with HepG2 it was 30%.
`CC(C)CC1c2[nH]c3ccccc3c(=O)c2CN1C(=O)OC(C)(C)C` (configuration not stated): the Inhibition in the assay on Plasmodium falciparum [1] stood at 97%; with Plasmodium falciparum [2], 96%; in the assay on HepG2 it was 2%.
For the compound `CCOc1cc(C(C)C)ccc1N1CCN(CCCCNC(=O)c2ccc(NC(=O)c3ccc(Cl)cc3)cc2)CC1`, the Inhibition in the assay on Plasmodium falciparum [1] worked out at 100%; in the assay with Plasmodium falciparum [2], 97%; in the assay on HepG2 it was 28%.
In the case of `CN(Cc1ccc(NC(=O)CCC2CCN(C(=O)/C=C/c3ccc(Cl)c(Cl)c3)CC2)cc1)C1CCOCC1`, the values for the Inhibition in the assay on Plasmodium falciparum [1], in the assay on Plasmodium falciparum [2] and in the assay with HepG2 were 94%, 2% and 10%, respectively.
Turning to `CN(CCN1CCCC1)c1nc2cc(-n3cnc4cc(-c5ccc(Cl)cc5)sc4c3=O)ccc2[nH]1.CS(=O)(=O)O`, the results for the Inhibition in the assay on Plasmodium falciparum [1], in the assay with Plasmodium falciparum [2] and with HepG2 were 93%, 15% and 76%, respectively.
